# Reference: the supplement of paper PMC8728848
# This excerpt belongs to a sample that is enriched for the strongest signals.
# B1: MpL2 (Macrolepiota procera) (protein)
# chain: MSTQVSSGQTYKITNVKAGTVIRLSGEDNKSIIGYPYHSGKNQQWTFNWTGKAWTLRSASSGSYLGIEGTPADGTRLVAVNDPFEWHIWRDEANENAFRIFVPFTNYNLDLSGYGDTTPGTPVQLWWTWEGLHQTWTIDRP
# Key:
# Test in all cases: glycan array binding signal (z-score within array); higher = stronger binding
# Conditions in all cases: glycan notation: IUPAC condensed, linker removed; mutation: D22R
# [1] = target: Fuc(a1-2)Gal(b1-3)GlcNAc(b1-3)GalNAc
# Outline: (§1)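 Columns mapping to the same glycan were averaged after glycan names were converted to IUPAC-condensed notation. The data come from 3228 arrays in the Consortium for Functional Glycomics database, limited to those with an available protein sequence. Binding is reported as a within-array Z-score averaged across arrays of one protein sequence and across linkers.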
# [2] = target: Fuc(a1-2)Gal(b1-3)[Fuc(a1-4)]GlcNAc(b1-2)Man(a1-3)[Fuc(a1-2)Gal(b1-3)[Fuc(a1-4)]GlcNAc(b1-2)Man(a1-6)]Man(b1-4)GlcNAc(b1-4)[Fuc(a1-6)]GlcNAc(b1-4)[Fuc(a1-6)]GlcNAc
# Outline: as §1
# Fuc(a1-2)Gal(b1-4)GlcNAc = target: Fuc(a1-2)Gal(b1-4)GlcNAc
# Outline: as §1
# [3] = target: Fuc(a1-2)Gal(b1-4)GlcNAc(b1-2)Man
# Outline: as §1
# [4] = target: Fuc(a1-2)[Gal(a1-3)]Gal(b1-4)GlcNAc(b1-3)GalNAc
# Outline: as §1
# [5] = target: Fuc(a1-2)[GalNAc(a1-3)]Gal(b1-3)GalNAc(b1-3)Gal(a1-4)Gal(b1-4)Glc
# Outline: as §1
# [6] = target: Fuc(a1-2)[GalNAc(a1-3)]Gal(b1-4)Glc
# Outline: as §1
# [7] = target: Fuc(a1-2)[GalNAc(a1-3)]Gal(b1-4)GlcNAc(b1-3)Gal(b1-4)GlcNAc
# Outline: as §1
# [8] = target: Fuc(a1-3)[Gal(b1-4)]GlcNAc6S
# Outline: as §1
# Gal(a1-2)Gal = target: Gal(a1-2)Gal
# Outline: as §1
# Gal(b1-3)Gal = target: Gal(b1-3)Gal
# Outline: as §1
# Gal(b1-3)GalNAc(b1-3)Gal = target: Gal(b1-3)GalNAc(b1-3)Gal
# Outline: as §1
# [9] = target: Gal(b1-3)GlcNAc(b1-3)Gal(b1-4)GlcNAc(b1-2)[Gal(b1-3)GlcNAc(b1-3)Gal(b1-4)GlcNAc(b1-6)]Man(a1-6)[Gal(b1-3)GlcNAc(b1-3)Gal(b1-4)GlcNAc(b1-2)Man(a1-3)]Man(b1-4)GlcNAc(b1-4)[Fuc(a1-6)]GlcNAc
# Outline: as §1
# [10] = target: Gal(b1-3)GlcNAc(b1-3)Gal(b1-4)GlcNAc(b1-3)Gal(b1-4)GlcNAc(b1-2)[Gal(b1-3)GlcNAc(b1-3)Gal(b1-4)GlcNAc(b1-3)Gal(b1-4)GlcNAc(b1-6)]Man(a1-6)[Gal(b1-3)GlcNAc(b1-3)Gal(b1-4)GlcNAc(b1-3)Gal(b1-4)GlcNAc(b1-2)Man(a1-3)]Man(b1-4)GlcNAc(b1-4)[Fuc(a1-6)]GlcNAc
# Outline: as §1
# [11] = target: Gal(b1-4)GlcNAc(a1-6)Gal(b1-4)GlcNAc
# Outline: as §1
# [12] = target: Gal(b1-4)GlcNAc(b1-2)Man(a1-3)[GlcNAc(b1-2)Man(a1-6)]Man(b1-4)GlcNAc(b1-4)GlcNAc
# Outline: as §1
# [13] = target: Gal(b1-4)GlcNAc(b1-2)Man(a1-6)[GlcNAc(b1-2)Man(a1-3)]Man(b1-4)GlcNAc(b1-4)GlcNAc
# Outline: as §1
# [14] = target: Gal(b1-4)GlcNAc(b1-3)Gal(b1-3)GalNAc
# Outline: as §1
# [15] = target: Gal(b1-4)GlcNAc(b1-3)Gal(b1-4)GlcNAc(b1-2)Man(a1-3)[Gal(b1-4)GlcNAc(b1-3)Gal(b1-4)GlcNAc(b1-2)Man(a1-6)]Man(b1-4)GlcNAc(b1-4)GlcNAc
# Outline: as §1
# [16] = target: Gal(b1-4)GlcNAc(b1-3)Gal(b1-4)GlcNAc(b1-2)[Gal(b1-4)GlcNAc(b1-3)Gal(b1-4)GlcNAc(b1-6)]Man(a1-6)[Gal(b1-4)GlcNAc(b1-3)Gal(b1-4)GlcNAc(b1-2)Man(a1-3)]Man(b1-4)GlcNAc(b1-4)[Fuc(a1-6)]GlcNAc
# Outline: as §1
# [17] = target: Gal(b1-4)GlcNAc(b1-3)Gal(b1-4)GlcNAc(b1-3)Gal(b1-4)GlcNAc(b1-2)Man(a1-3)[Gal(b1-4)GlcNAc(b1-3)Gal(b1-4)GlcNAc(b1-3)Gal(b1-4)GlcNAc(b1-2)Man(a1-6)]Man(b1-4)GlcNAc(b1-4)GlcNAc
# Outline: as §1
# [18] = target: Gal(b1-4)GlcNAc(b1-3)Gal(b1-4)GlcNAc(b1-3)Gal(b1-4)GlcNAc(b1-2)[Gal(b1-4)GlcNAc(b1-3)Gal(b1-4)GlcNAc(b1-3)Gal(b1-4)GlcNAc(b1-6)]Man(a1-6)[Gal(b1-4)GlcNAc(b1-3)Gal(b1-4)GlcNAc(b1-3)Gal(b1-4)GlcNAc(b1-2)Man(a1-3)]Man(b1-4)GlcNAc(b1-4)[Fuc(a1-6)]GlcNAc
# Outline: as §1
# [19] = target: Gal(b1-4)GlcNAc(b1-3)Gal(b1-4)GlcNAc(b1-3)[Gal(b1-4)GlcNAc(b1-3)Gal(b1-4)GlcNAc(b1-6)]GalNAc
# Outline: as §1
# [20] = target: Gal(b1-4)GlcNAc(b1-3)Gal(b1-4)GlcNAc(b1-6)[Gal(b1-3)]GalNAc
# Outline: as §1
# [21] = target: Gal(b1-4)GlcNAc(b1-6)Gal(b1-4)GlcNAc
# Outline: as §1
# [22] = target: Gal3S(b1-4)[Fuc(a1-3)]GlcNAc
# Outline: as §1
# GalNAc4S6S(b1-4)GlcNAc = target: GalNAc4S6S(b1-4)GlcNAc
# Outline: as §1
# GlcA(b1-6)Gal = target: GlcA(b1-6)Gal
# Outline: as §1
# [23] = target: GlcNAc(a1-4)Gal(b1-4)GlcNAc(b1-3)Gal(b1-4)GlcNAc(b1-3)Gal(b1-4)GlcNAc
# Outline: as §1
# GlcNAc(b1-3)Fuc = target: GlcNAc(b1-3)Fuc
# Outline: as §1
# GlcNAc(b1-3)Gal = target: GlcNAc(b1-3)Gal
# Outline: as §1
# [24] = target: GlcNAc(b1-3)Gal(b1-4)GlcNAc(b1-2)[GlcNAc(b1-3)Gal(b1-4)GlcNAc(b1-6)]Man(a1-6)[GlcNAc(b1-3)Gal(b1-4)GlcNAc(b1-2)Man(a1-3)]Man(b1-4)GlcNAc(b1-4)GlcNAc
# Outline: as §1
# [25] = target: GlcNAc(b1-3)Gal(b1-4)GlcNAc(b1-3)Gal(b1-4)GlcNAc(b1-3)Gal(b1-4)GlcNAc(b1-3)Gal(b1-4)GlcNAc(b1-2)[GlcNAc(b1-3)Gal(b1-4)GlcNAc(b1-3)Gal(b1-4)GlcNAc(b1-3)Gal(b1-4)GlcNAc(b1-3)Gal(b1-4)GlcNAc(b1-6)]Man(a1-6)[GlcNAc(b1-3)Gal(b1-4)GlcNAc(b1-3)Gal(b1-4)GlcNAc(b1-3)Gal(b1-4)GlcNAc(b1-3)Gal(b1-4)GlcNAc(b1-2)Man(a1-3)]Man(b1-4)GlcNAc(b1-4)[Fuc(a1-6)]GlcNAc
# Outline: as §1
# [26] = target: GlcNAc(b1-3)Gal(b1-4)GlcNAc(b1-6)[GlcNAc(b1-3)]Gal(b1-4)GlcNAc
# Outline: as §1
# GlcNAc(b1-3)GalNAc = target: GlcNAc(b1-3)GalNAc
# Outline: as §1
# [27] = target: GlcNAc(b1-4)[GlcNAc(b1-6)]GalNAc
# Outline: as §1
# [28] = target: GlcNAc(b1-6)Gal(b1-4)GlcNAc
# Outline: as §1
# [29] = target: Neu5Ac(a2-3)Gal(b1-3)GlcNAc(b1-2)Man(a1-3)[GlcNAc(b1-4)][Neu5Ac(a2-3)Gal(b1-3)GlcNAc(b1-2)Man(a1-6)]Man(b1-4)GlcNAc(b1-4)GlcNAc
# Outline: as §1
# [30] = target: Neu5Ac(a2-3)Gal(b1-3)[Neu5Ac(a2-6)]GlcNAc(b1-3)[Fuc(a1-3)[Gal(b1-4)]GlcNAc(b1-6)]Gal(b1-4)Glc
# Outline: as §1
# [31] = target: Neu5Ac(a2-3)Gal(b1-3)]Neu5Ac(a2-3)Gal(b1-4)]GlcNAc
# Outline: as §1
# [32] = target: Neu5Ac(a2-3)Gal(b1-4)GlcNAc(b1-2)[Neu5Ac(a2-3)Gal(b1-4)GlcNAc(b1-4)]Man(a1-3)[GlcNAc(b1-4)][Neu5Ac(a2-3)Gal(b1-4)GlcNAc(b1-4)Man(a1-6)]Man(b1-4)GlcNAc(b1-4)GlcNAc
# Outline: as §1
# [33] = target: Neu5Ac(a2-3)Gal(b1-4)GlcNAc(b1-3)Gal(b1-4)[Fuc(a1-3)]GlcNAc
# Outline: as §1
# [34] = target: Neu5Ac(a2-3)Gal(b1-4)[Fuc(a1-3)]GlcNAc(b1-3)Gal(b1-4)[Fuc(a1-3)]GlcNAc(b1-3)Gal(b1-4)[Fuc(a1-3)]GlcNAc
# Outline: as §1
# [35] = target: Neu5Ac(a2-6)Gal(b1-4)GlcNAc(b1-2)Man
# Outline: as §1
# [36] = target: Neu5Ac(a2-6)Gal(b1-4)GlcNAc(b1-3)Gal(b1-3)GlcNAc
# Outline: as §1
# [37] = target: Neu5Ac(a2-6)Gal(b1-4)GlcNAc(b1-3)Gal(b1-4)GlcNAc(b1-3)Gal(b1-4)GlcNAc(b1-2)Man(a1-3)[Neu5Ac(a2-6)Gal(b1-4)GlcNAc(b1-3)Gal(b1-4)GlcNAc(b1-3)Gal(b1-4)GlcNAc(b1-2)Man(a1-6)]GalNAc
# Outline: as §1
# [38] = target: Neu5Ac(a2-6)Gal(b1-4)GlcNAc(b1-3)Gal(b1-4)GlcNAc(b1-3)[Neu5Ac(a2-6)Gal(b1-4)GlcNAc(b1-3)Gal(b1-4)GlcNAc(b1-6)]GalNAc
# Outline: as §1
# [39] = target: Neu5Ac(a2-6)Gal(b1-4)GlcNAc(b1-3)GalNAc
# Outline: as §1
# [40] = target: Neu5Ac(a2-6)Gal(b1-4)GlcNAc(b1-6)[Gal(b1-3)]GalNAc
# Outline: as §1
# Neu5Ac(a2-6)GalNAc = target: Neu5Ac(a2-6)GalNAc
# Outline: as §1
# [41] = target: Neu5Ac(a2-8)Neu5Ac(a2-8)Neu5Ac(a2-3)[GalNAc(b1-4)]Gal(b1-4)Glc
# Outline: as §1
# [42] = target: Neu5Ac(b2-6)Gal(b1-4)GlcNAc
# Outline: as §1
binder,measurement,setting,value
B1,glycan array binding signal (z-score),[1],-0.233
same,glycan array binding signal (z-score),[2],0.051
same,glycan array binding signal (z-score),Fuc(a1-2)Gal(b1-4)GlcNAc,-0.202
same,glycan array binding signal (z-score),[3],0.129
same,glycan array binding signal (z-score),[4],0.092
same,glycan array binding signal (z-score),[5],-0.533
same,glycan array binding signal (z-score),[6],-0.092
same,glycan array binding signal (z-score),[7],-0.256
same,glycan array binding signal (z-score),[8],0.212
same,glycan array binding signal (z-score),Gal(a1-2)Gal,-0.294
same,glycan array binding signal (z-score),Gal(b1-3)Gal,0.078
same,glycan array binding signal (z-score),Gal(b1-3)GalNAc(b1-3)Gal,-0.315
same,glycan array binding signal (z-score),[9],10.4
same,glycan array binding signal (z-score),[10],10.8
same,glycan array binding signal (z-score),[11],4.13
same,glycan array binding signal (z-score),[12],-0.978
same,glycan array binding signal (z-score),[13],-0.42
same,glycan array binding signal (z-score),[14],-0.633
same,glycan array binding signal (z-score),[15],2.6
same,glycan array binding signal (z-score),[16],2.5
same,glycan array binding signal (z-score),[17],2.57
same,glycan array binding signal (z-score),[18],2.85
same,glycan array binding signal (z-score),[19],2.76
same,glycan array binding signal (z-score),[20],1.3
same,glycan array binding signal (z-score),[21],-1.1
same,glycan array binding signal (z-score),[22],-0.293
same,glycan array binding signal (z-score),GalNAc4S6S(b1-4)GlcNAc,-0.021
same,glycan array binding signal (z-score),GlcA(b1-6)Gal,9.35
same,glycan array binding signal (z-score),[23],-0.264
same,glycan array binding signal (z-score),GlcNAc(b1-3)Fuc,0.069
same,glycan array binding signal (z-score),GlcNAc(b1-3)Gal,-0.201
same,glycan array binding signal (z-score),[24],1.11
same,glycan array binding signal (z-score),[25],0.58
same,glycan array binding signal (z-score),[26],-0.264
same,glycan array binding signal (z-score),GlcNAc(b1-3)GalNAc,-0.361
same,glycan array binding signal (z-score),[27],-0.082
same,glycan array binding signal (z-score),[28],-0.168
same,glycan array binding signal (z-score),[29],0.519
same,glycan array binding signal (z-score),[30],0.292
same,glycan array binding signal (z-score),[31],-0.346
same,glycan array binding signal (z-score),[32],-0.638
same,glycan array binding signal (z-score),[33],-0.58
same,glycan array binding signal (z-score),[34],-0.574
same,glycan array binding signal (z-score),[35],-0.185
same,glycan array binding signal (z-score),[36],0.558
same,glycan array binding signal (z-score),[37],2.64
same,glycan array binding signal (z-score),[38],2.97
same,glycan array binding signal (z-score),[39],-0.516
same,glycan array binding signal (z-score),[40],-0.069
same,glycan array binding signal (z-score),Neu5Ac(a2-6)GalNAc,-0.42
same,glycan array binding signal (z-score),[41],0.163
same,glycan array binding signal (z-score),[42],0.011
